For 34 compounds, inhibition results are on record in ChEMBL document CHEMBL1961873, “Compounds: GSK PKIS; Assays: Nanosyn kinase panel” (2012).

One may read the inhibition as the drop in the measured response relative to a control, in per cent.

Structures are written as SMILES.

Sequence of Tyrosine-protein kinase Fes/Fps (Homo sapiens) (P07332 whole entry): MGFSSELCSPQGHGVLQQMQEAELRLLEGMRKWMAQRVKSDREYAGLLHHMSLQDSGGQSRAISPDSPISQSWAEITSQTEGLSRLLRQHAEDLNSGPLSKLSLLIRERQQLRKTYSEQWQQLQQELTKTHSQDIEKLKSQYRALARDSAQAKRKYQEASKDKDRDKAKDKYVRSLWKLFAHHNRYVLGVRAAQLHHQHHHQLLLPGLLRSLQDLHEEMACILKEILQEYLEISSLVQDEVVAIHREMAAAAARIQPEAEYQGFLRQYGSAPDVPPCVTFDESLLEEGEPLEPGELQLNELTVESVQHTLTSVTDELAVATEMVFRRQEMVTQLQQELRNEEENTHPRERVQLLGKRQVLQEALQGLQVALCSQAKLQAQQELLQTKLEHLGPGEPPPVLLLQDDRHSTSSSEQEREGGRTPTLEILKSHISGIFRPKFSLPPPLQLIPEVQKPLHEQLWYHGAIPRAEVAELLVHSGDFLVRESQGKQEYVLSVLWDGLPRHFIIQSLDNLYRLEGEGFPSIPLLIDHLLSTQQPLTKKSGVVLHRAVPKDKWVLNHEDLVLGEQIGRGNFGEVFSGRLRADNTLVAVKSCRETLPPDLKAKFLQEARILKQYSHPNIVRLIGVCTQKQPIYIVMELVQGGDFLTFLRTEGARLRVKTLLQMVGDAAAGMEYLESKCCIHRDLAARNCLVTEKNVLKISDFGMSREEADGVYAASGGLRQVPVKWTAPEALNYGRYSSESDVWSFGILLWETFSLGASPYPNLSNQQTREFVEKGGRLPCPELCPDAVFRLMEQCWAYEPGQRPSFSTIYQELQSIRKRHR
Sequence of Tyrosine-protein kinase Fer (Homo sapiens) (P16591 whole entry, looked up): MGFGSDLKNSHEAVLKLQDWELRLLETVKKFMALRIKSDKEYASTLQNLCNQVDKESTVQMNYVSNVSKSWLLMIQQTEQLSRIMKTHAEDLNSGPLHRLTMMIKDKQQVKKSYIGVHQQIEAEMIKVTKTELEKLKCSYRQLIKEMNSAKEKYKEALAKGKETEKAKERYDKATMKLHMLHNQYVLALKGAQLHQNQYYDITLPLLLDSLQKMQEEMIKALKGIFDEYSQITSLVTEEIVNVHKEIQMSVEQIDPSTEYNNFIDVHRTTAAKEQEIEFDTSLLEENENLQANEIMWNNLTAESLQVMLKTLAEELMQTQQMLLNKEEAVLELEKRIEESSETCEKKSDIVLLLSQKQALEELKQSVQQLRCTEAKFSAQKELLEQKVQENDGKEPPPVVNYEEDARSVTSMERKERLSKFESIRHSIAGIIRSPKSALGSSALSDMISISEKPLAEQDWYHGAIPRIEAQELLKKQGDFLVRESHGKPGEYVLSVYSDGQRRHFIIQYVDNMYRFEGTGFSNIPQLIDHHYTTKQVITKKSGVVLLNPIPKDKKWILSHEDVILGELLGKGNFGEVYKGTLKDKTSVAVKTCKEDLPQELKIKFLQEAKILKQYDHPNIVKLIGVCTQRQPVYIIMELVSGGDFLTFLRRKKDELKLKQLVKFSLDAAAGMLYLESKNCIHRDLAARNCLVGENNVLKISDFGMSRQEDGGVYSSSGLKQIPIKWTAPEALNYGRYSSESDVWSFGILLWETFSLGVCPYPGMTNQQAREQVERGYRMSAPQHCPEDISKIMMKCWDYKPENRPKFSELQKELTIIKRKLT

One assay addresses Tyrosine-protein kinase Fer (Homo sapiens) (UniProt P16591). The following applies: at 1 µM.
Consider `NS(=O)(=O)c1cccc(-c2cc3ccncc3cc2OCc2ccccc2)c1`, for which the inhibition turned out to be 4.16%.

Turning to `COc1cc2ncnc(Nc3ccc4c(cnn4Cc4ccccc4)c3)c2cc1OC`, the inhibition is 7.92%.

`Cc1ccc2c(c1)/C(=N/Nc1ccc(S(N)(=O)=O)cc1)C(=O)N2`: the inhibition turned out to be 0.29%.

For the compound `FC(F)(F)c1ccc(-c2nn3ncccc3c2-c2ccnc(Nc3ccc4c(c3)OCCO4)n2)cc1`, the inhibition amounted to 12.1%.

With `CCCN1CCCC(c2ccc(Nc3nc(Nc4cc(F)ccc4C(N)=O)c4cc[nH]c4n3)c(OC)c2)C1` (stereo not drawn), the inhibition was determined as 84.4%.

Consider `COc1cccc(-n2ncc3c(N/N=C/c4ccc(C)cc4)ncnc32)c1`, for which the inhibition was determined as 17.5%.

`[O-][S+]1CCN(Cc2ccc(-c3ccc4ncnc(Nc5ccc(OCc6ccccc6)c(Cl)c5)c4c3)o2)CC1`: the inhibition was 4.1%.

On to `Cc1cc(Cl)cc2c1NC(=O)C2=NNc1ccc(S(N)(=O)=O)cc1`, for which the inhibition came out at 5.08%.

As to `COc1ccc(-c2nn3ncccc3c2-c2ccnc(Nc3cccc(C(F)(F)F)c3)n2)cc1`, the inhibition amounted to 1.69%.

In the case of `N#Cc1cccc(Nc2nccc(-c3cnn4ncccc34)n2)c1`, the inhibition was 48.9%.

As to `Cc1ccc2c(-c3ccnc(Nc4cccc(C(F)(F)F)c4)n3)c(-c3ccccc3)nn2n1`, the inhibition worked out at 43.3%.

Turning to `Cc1ccc(O)cc1Nc1ccnc2ccc(S(C)(=O)=O)cc12`, the inhibition was 18.5%.

As to `Cc1ccc(Nc2ccnc(Nc3cccc(C(N)=O)c3)n2)cc1O`, the inhibition stood at 23.4%.

As for `O=C1Nc2ccc(-c3cccnc3)cc2C1=Cc1cc(Br)c(O)c(Br)c1`, the inhibition stood at 9.05%.

For `COC(=O)Nc1nc2cc(Oc3ccc(NC(=O)Nc4cccc(Br)c4)cc3)ccc2[nH]1`, the inhibition worked out at 4.33%.

On to `Cc1cc(O)cc(C)c1/C=C/c1cncc(C(=O)N(C)C)c1`, for which the inhibition came to 1.61%.

Turning to `COc1ccc2ncnc(Nc3ccc(OCc4ccccc4)cc3)c2c1`, the inhibition turned out to be 4.76%.

Turning to `CS(=O)(=O)Nc1cccc(-c2ccc3c(NC(=O)C4CC4)n[nH]c3c2)c1`, the inhibition came to 0.02%.

For `COc1cc2ncnc(Nc3ccc(C)c(O)c3)c2cc1OC`, the inhibition is 7.9%.

Turning to `COc1cccc(-n2ncc3c(N/N=C/c4ccc(S(C)(=O)=O)cc4)ncnc32)c1`, the inhibition came to 2.49%.

As for `Cc1nc(-c2ccccc2)n2nc(NCCCN3CCOCC3)ncc12`, the inhibition worked out at 2.98%.

On to `Nc1nccc(C#Cc2cncnc2Nc2ccc(OCc3cccc(F)c3)c(Cl)c2)n1`, for which the inhibition was 3.48%.

With `N#Cc1c(NC(=O)c2ccccc2F)sc2c1CCCC2`, the inhibition is 1.99%.

Consider `CC(C)c1ccc(Nc2nccc(-c3cnn4ncccc34)n2)cc1`, for which the inhibition is 16%.

`NS(=O)(=O)c1ccc(NC=C2C(=O)Nc3ccc4ncsc4c32)cc1`: the inhibition turned out to be 27.7%.

As to `Cc1cc(-c2ccccn2)cc(C)c1/C=C/c1cncc(-c2nn[nH]n2)c1`, the inhibition is 2.12%.

As to `CN(c1ccc(NC(=O)Nc2ccc(OC(F)(F)F)cc2)cc1)c1ccnc(Nc2cccc(S(N)(=O)=O)c2)n1`, the inhibition was 60.4%.

Regarding `COc1cc(/C=N/Nc2ncnc3c2cnn3C(C)C)ccc1O`, the inhibition worked out at 7.03%.

In the case of `NC(=O)c1cccc(Nc2nccc(Nc3cccc(F)c3)n2)c1`, the inhibition worked out at 14.6%.

In the case of `Nc1ccc(C#Cc2cncnc2Nc2ccc(OCc3cccc(F)c3)c(Cl)c2)cc1`, the inhibition is 1.48%.

In the case of `O=C(Nc1ccc(Oc2ccc3[nH]c(NC(=O)c4ccco4)nc3c2)cc1)Nc1cc(C(F)(F)F)ccc1F`, the inhibition came to 5.37%.

Take `CC(C)c1ccc2c(c1)NC(=O)/C2=N/Nc1ccc(S(N)(=O)=O)cc1`: the inhibition is 1%.

For `c1ccc(Cc2nc3ccc(Nc4ncnc5ccccc45)cc3[nH]2)cc1`, the inhibition worked out at 6.1%.

In the case of `CCOc1nccc2c1nc(-c1nonc1N)n2CC`, the inhibition worked out at 6.51%.

The next assay has as its target Tyrosine-protein kinase Fes/Fps (Homo sapiens) (UniProt P07332). Conditions: at 0.1 µM.
Turning to `NS(=O)(=O)c1cccc(-c2cc3ccncc3cc2OCc2ccccc2)c1`, the inhibition amounted to 4.25%.

For `COc1cc2ncnc(Nc3ccc4c(cnn4Cc4ccccc4)c3)c2cc1OC`, the inhibition amounted to 2.06%.

Turning to `Cc1ccc2c(c1)/C(=N/Nc1ccc(S(N)(=O)=O)cc1)C(=O)N2`, the inhibition is -0.01%.

Turning to `FC(F)(F)c1ccc(-c2nn3ncccc3c2-c2ccnc(Nc3ccc4c(c3)OCCO4)n2)cc1`, the inhibition is -0.13%.

With `CCCN1CCCC(c2ccc(Nc3nc(Nc4cc(F)ccc4C(N)=O)c4cc[nH]c4n3)c(OC)c2)C1` (stereo not drawn), the inhibition stood at 61.4%.

Consider `COc1cccc(-n2ncc3c(N/N=C/c4ccc(C)cc4)ncnc32)c1`, for which the inhibition turned out to be 5.32%.

Regarding `[O-][S+]1CCN(Cc2ccc(-c3ccc4ncnc(Nc5ccc(OCc6ccccc6)c(Cl)c5)c4c3)o2)CC1`, the inhibition is 1.31%.

Turning to `Cc1cc(Cl)cc2c1NC(=O)C2=NNc1ccc(S(N)(=O)=O)cc1`, the inhibition stood at 0.93%.

On to `COc1ccc(-c2nn3ncccc3c2-c2ccnc(Nc3cccc(C(F)(F)F)c3)n2)cc1`, for which the inhibition stood at 3.15%.

With `N#Cc1cccc(Nc2nccc(-c3cnn4ncccc34)n2)c1`, the inhibition is 7.07%.

With `Cc1ccc2c(-c3ccnc(Nc4cccc(C(F)(F)F)c4)n3)c(-c3ccccc3)nn2n1`, the inhibition was 3.67%.

On to `Cc1ccc(O)cc1Nc1ccnc2ccc(S(C)(=O)=O)cc12`, for which the inhibition came to 8.11%.

As to `Cc1ccc(Nc2ccnc(Nc3cccc(C(N)=O)c3)n2)cc1O`, the inhibition was 2.5%.

As to `O=C1Nc2ccc(-c3cccnc3)cc2C1=Cc1cc(Br)c(O)c(Br)c1`, the inhibition worked out at 2.71%.

Turning to `COC(=O)Nc1nc2cc(Oc3ccc(NC(=O)Nc4cccc(Br)c4)cc3)ccc2[nH]1`, the inhibition worked out at 1.77%.

`Cc1cc(O)cc(C)c1/C=C/c1cncc(C(=O)N(C)C)c1`: the inhibition was 1.75%.

`COc1ccc2ncnc(Nc3ccc(OCc4ccccc4)cc3)c2c1`: the inhibition came to 0.67%.

For `CS(=O)(=O)Nc1cccc(-c2ccc3c(NC(=O)C4CC4)n[nH]c3c2)c1`, the inhibition was found to be 0.9%.

For `COc1cc2ncnc(Nc3ccc(C)c(O)c3)c2cc1OC`, the inhibition came out at 2.91%.

As for `COc1cccc(-n2ncc3c(N/N=C/c4ccc(S(C)(=O)=O)cc4)ncnc32)c1`, the inhibition was 0.5%.

With `Cc1nc(-c2ccccc2)n2nc(NCCCN3CCOCC3)ncc12`, the inhibition came out at 2.16%.

In the case of `Nc1nccc(C#Cc2cncnc2Nc2ccc(OCc3cccc(F)c3)c(Cl)c2)n1`, the inhibition was 3.46%.

`N#Cc1c(NC(=O)c2ccccc2F)sc2c1CCCC2`: the inhibition was -0.84%.

`CC(C)c1ccc(Nc2nccc(-c3cnn4ncccc34)n2)cc1`: the inhibition worked out at 5.26%.

Turning to `NS(=O)(=O)c1ccc(NC=C2C(=O)Nc3ccc4ncsc4c32)cc1`, the inhibition worked out at 12.3%.

For `Cc1cc(-c2ccccn2)cc(C)c1/C=C/c1cncc(-c2nn[nH]n2)c1`, the inhibition came to 3.53%.

Turning to `CN(c1ccc(NC(=O)Nc2ccc(OC(F)(F)F)cc2)cc1)c1ccnc(Nc2cccc(S(N)(=O)=O)c2)n1`, the inhibition was determined as 4.7%.

As for `COc1cc(/C=N/Nc2ncnc3c2cnn3C(C)C)ccc1O`, the inhibition was 1.26%.

`NC(=O)c1cccc(Nc2nccc(Nc3cccc(F)c3)n2)c1`: the inhibition came to 1.24%.

With `Nc1ccc(C#Cc2cncnc2Nc2ccc(OCc3cccc(F)c3)c(Cl)c2)cc1`, the inhibition is 2.44%.

In the case of `O=C(Nc1ccc(Oc2ccc3[nH]c(NC(=O)c4ccco4)nc3c2)cc1)Nc1cc(C(F)(F)F)ccc1F`, the inhibition came to 0.02%.

As for `CC(C)c1ccc2c(c1)NC(=O)/C2=N/Nc1ccc(S(N)(=O)=O)cc1`, the inhibition is 0.91%.

For `c1ccc(Cc2nc3ccc(Nc4ncnc5ccccc45)cc3[nH]2)cc1`, the inhibition is 1.75%.

Take `CCOc1nccc2c1nc(-c1nonc1N)n2CC`: the inhibition came out at 2.51%.
